From PubChem BioAssay (NCI)
About 79,000 compounds went through this panel and 15% of them were active in at least one assay; those are over-represented in the sample as a whole. Unmarked numbers belong to inactive results. Active and inactive are the calls of the source. No stated cut-off is given here; in the data, active means growth inhibition above about 70%; inactive means the rest.

Tests used:
[1] = NCI Yeast Anticancer Drug Screen. Data for the rad50 strain (AID 155);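 further: 0% = growth of vehicle-only cultures of the same strain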; settings: S. cerevisiae rad50 strain growth inhibition, stronger effect = higher value
In short: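 Cells are treated with compound, grown, and their growth is then scored against vehicle-only cultures of the same repair-deficient yeast strain.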

[2] = NCI Yeast Anticancer Drug Screen. Data for the mec2-1 strain (AID 157); settings: S. cerevisiae mec2-1 strain, stronger effect = higher value
In short: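 Vehicle-treated cultures served as reference for growth inhibition of compound-exposed mec2-1 yeast.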

[3] = NCI Yeast Anticancer Drug Screen. Data for the sgs1 mgt1 strain (AID 161);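 further: 0% = growth of cultures given vehicle only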; settings: S. cerevisiae sgs1 mgt1 strain, stronger effect = higher value
In short: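 Read-out: growth inhibition vs vehicle controls. Cells: mutant yeast strain deficient in DNA damage repair.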

[4] = NCI Yeast Anticancer Drug Screen. Data for the cln2 rad14 strain (AID 165);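 further: 0% = growth equal to vehicle treated cultures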; settings: S. cerevisiae cln2 rad14 strain, stronger effect = higher value
In short: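 Each compound was tested on cln2 rad14 yeast. Inhibition of growth was calculated against vehicle-exposed controls.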

[5] = NCI Yeast Anticancer Drug Screen. Data for the bub3 strain (AID 167); settings: S. cerevisiae bub3 mutant strain, stronger effect = higher value
In short: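 Part of a panel of yeast mutants defective in DNA damage repair or cell cycle regulation. Each strain is grown with compound, and inhibition is calculated relative to solvent-treated cultures.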

[6] = NCI Yeast Anticancer Drug Screen. Data for the mlh1 rad18 strain (AID 175); settings: S. cerevisiae mlh1 rad18 strain growth inhibition, stronger effect = higher value
In short: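 Vehicle-treated cultures served as the reference for growth inhibition in a yeast strain carrying DNA damage repair alterations exposed to each compound.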

[7] = at 5.0 µM (retest, dose inferred, filed as 0.5)
[8] = at 50.0 µM (retest, dose inferred, filed as 5.0)

Structure (SMILES)	growth inhibition [1, 7] [%]	growth inhibition [1, 8]	growth inhibition ([1]; at 50.0 µM)	growth inhibition [2, 7] [%]	growth inhibition [2, 8]	growth inhibition ([2]; at 50.0 µM)	growth inhibition [3, 7] [%]	growth inhibition [3, 8]	growth inhibition ([3]; at 50.0 µM)	growth inhibition [4, 7] [%]	growth inhibition [4, 8]	growth inhibition ([4]; at 50.0 µM)	growth inhibition [5, 7] [%]	growth inhibition [5, 8]	growth inhibition ([5]; at 50.0 µM)	growth inhibition [6, 7] [%]	growth inhibition [6, 8]	growth inhibition ([6]; at 50.0 µM)
C[N+](C)(C)CC(=O)N/N=C(\C(=O)NC1=C(Cl)C(=O)c2ccccc2C1=O)C(C#N)c1nc(-c2ccc([N+](=O)[O-])cc2)cs1 (stereo not given)	27	98% (active)	76% (active)	6	97% (active)	56.6%	11	97% (active)	60.3%	13	91% (active)	50.6%	-23	97% (active)	75.2% (active)	13	97% (active)	78.7% (active)
O=[N+]([O-])c1ccc(N=C(Cl)C(Cl)(c2ccccc2)c2ccccc2)cc1	14	97% (active)	96.2% (active)	11	97% (active)	96.7% (active)	-20	98% (active)	97% (active)	9	97% (active)	94.2% (active)	8	96% (active)	95.2% (active)	7	97% (active)	95.5% (active)
CCN(CC)CCO/N=C1\CC[C@H]2[C@@H]3CCc4cc(OC)ccc4[C@H]3CC[C@]12C	31	99% (active)	89.1% (active)	27	98% (active)	92.2% (active)	58	98% (active)	91.3% (active)	67	98% (active)	89% (active)	66	98% (active)	90.7% (active)	34	99% (active)	89.7% (active)
Clc1ccccc1N1CCN(c2c3c(nc4ccccc24)CCCCC3)CC1	-4	89% (active)	93.3% (active)	11	96% (active)	95.8% (active)	38	96% (active)	94% (active)	-13	91% (active)	94.2% (active)	-10	92% (active)	93.2% (active)	42	94% (active)	95.6% (active)
CCOC(=O)C(Cl)C(Cl)C(=O)OCC (stereo not given)	12	98% (active)	98.8% (active)	6	98% (active)	99% (active)	2	99% (active)	99.5% (active)	6	98% (active)	98.4% (active)	22	98% (active)	99% (active)	12	99% (active)	99% (active)
Cc1ccc(S(=O)(=O)NCCSCCSCCNS(=O)(=O)c2ccc(C)cc2)cc1	-1	-7%	55.4%	-2	-8%	92.2% (active)	-2	1%	50.5%	-3	-5%	86.9% (active)	0	-1%	94.6% (active)	-2	-2%	55.2%
Oc1ccc(C(O)(c2ccccc2)c2ccccc2)c2ccccc12	45	94% (active)	98.2% (active)	12	98% (active)	97.9% (active)	59	93% (active)	98.5% (active)	28	67%	97.2% (active)	7	43%	98% (active)	20	96% (active)	97.5% (active)
CCOC(=O)C1=C(C)Oc2cc3c(cc2C1c1cc(OC)c(OC)c(OC)c1)OCO3 (stereo not given)	8	40%	54.6%	11	64%	28.9%	-1	37%	47.3%	11	89% (active)	19.1%	36	94% (active)	55.6%	12	83% (active)	45.8%
C=CCc1ccc(OC(=O)CCl)c(OC)c1	1	23%	64.8%	1	9%	27.8%	-1	5%	12.6%	2	8%	28.8%	-2	3%	18.6%	0	26%	81.7% (active)
CC(C)CN(CC(C)C)CN1C(=O)/C(=C/c2ccc([N+](=O)[O-])cc2)SC1=S	16	53%	63.2%	8	61%	40.3%	11	59%	67.7%	37	44%	46.9%	4	37%	41.2%	26	66%	71.2% (active)
